The values below come from PubChem BioAssay (EPA / NIEHS).

In general, AC50 refers to the midpoint of the concentration-response curve, whichever way the signal moves.

Common to all, as to conditions: mRNA level, 48 h; actives raise or lower the signal
Read-out in test [1]: DNA damage-inducible transcript 3 (DDIT3), DDIT3 (gene 1649)
The experiment in a line: LTEA_HepaRG_DDIT3: Life Technologies and Expression Analysis (LTEA) Assay for DNA damage-inducible transcript 3 (DDIT3) using HepaRG (AID 2283488). In outline:
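Eight-point concentration-response (100 uM highest, half-log dilutions) in HepaRG, 48 h, duplicate wells. Endpoint: qRT-PCR mRNA, normalized (ACTB, GAPDH, POLR2A), bidirectional fitting with DMSO as baseline.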

Read-out in test [2]: Pro-epidermal growth factor (Homo sapiens) (UniProt P01133)
The experiment in a line: LTEA_HepaRG_EGF: Life Technologies and Expression Analysis (LTEA) Assay for Epidermal growth factor (EGF) using HepaRG (AID 2283489). In outline: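 qRT-PCR readout of EGF transcript after 48 h chemical exposure of HepaRG cells; eight concentrations from 100 uM down in half-log steps, duplicate wells, 0.5% DMSO vehicle. Bidirectional curve fitting against DMSO baseline.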

Read-out in test [3]: Early growth response protein 1 (EGR1) transcription factor, EGR1 (gene 1958)
The test is described as follows: LTEA_HepaRG_EGR1: Life Technologies and Expression Analysis (LTEA) Assay for Early growth response protein 1 (EGR1) transcription factor using HepaRG (AID 2283490). In outline:
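EGR1 expression change in human HepaRG after 48 h chemical exposure, assessed by housekeeping-normalized qRT-PCR; concentration-response up to 100 uM, fitted in both directions against DMSO controls.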

Read-out in test [4]: Ezrin (EZR), EZR (gene 7430)
The test is described as follows: LTEA_HepaRG_EZR: Life Technologies and Expression Analysis (LTEA) Assay for Ezrin (EZR) using HepaRG (AID 2283491). In outline: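 Read-out is EZR transcript level by qRT-PCR, normalized to three housekeeping genes and fitted bidirectionally against the DMSO control. Human HepaRG cells received test chemicals for 48 h at eight half-log concentrations up to 100 uM in 0.5% DMSO.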

Read-out in test [5]: Cytochrome P450 3A7 (Homo sapiens) (UniProt P24462)
The experiment in a line: LTEA_HepaRG_CYP3A7: Life Technologies and Expression Analysis (LTEA) Assay for CYP3A7 using HepaRG (AID 2283492). In outline: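 CYP3A7 transcript levels were read by TaqMan qRT-PCR on Fluidigm arrays after 48 h chemical exposure of human HepaRG cells, with housekeeping-gene normalisation. Eight half-log concentrations up to 100 uM in 0.5% DMSO were tested in duplicate.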

Read-out in another test: CYP3A5 (gene 1577)
The test is described as follows: LTEA_HepaRG_CYP3A5: Life Technologies and Expression Analysis (LTEA) Assay for CYP3A5 using HepaRG (AID 2283493). In outline: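 Readout was CYP3A5 mRNA by qRT-PCR. HepaRG cultures were exposed for 48 h in serum-free induction medium to chemicals at up to 100 uM, and responses were fitted in both directions relative to DMSO vehicle.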

Read-out in test [6]: Fatty Acid-Binding Protein 1 (FABP1), FABP1 (gene 2168)
The test is described as follows: LTEA_HepaRG_FABP1: Life Technologies and Expression Analysis (LTEA) Assay for Fatty Acid-Binding Protein 1 (FABP1) using HepaRG (AID 2283494). In outline: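 Values reflect bidirectional concentration-response fitting of FABP1 mRNA change against 0.5% DMSO controls. Human HepaRG cultures received eight half-log doses (top 100 uM) for 48 h; expression quantified by TaqMan qRT-PCR with housekeeping-gene normalization.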

Read-out in test [7]: Cytochrome P450 4A22 (Homo sapiens) (UniProt Q5TCH4)
The experiment in a line: LTEA_HepaRG_CYP4A22: Life Technologies and Expression Analysis (LTEA) Assay for Cytochrome P450 4A22 (CYP4A22) using HepaRG (AID 2283495). In outline:
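HepaRG, 48 h post-plating -> serum-free induction medium; dosed 48 h, duplicate, 8 conc. (100 uM top, half-log), 0.5% DMSO. Readout: CYP4A22 mRNA by qRT-PCR, ACTB/GAPDH/POLR2A normalization; gain/loss fit relative to DMSO.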

Read-out in test [8]: Cytochrome P450 7A1 (Homo sapiens) (UniProt P22680)
The test is described as follows: LTEA_HepaRG_CYP7A1: Life Technologies and Expression Analysis (LTEA) Assay for Cytochrome P450 7A1 (CYP7A1) using HepaRG (AID 2283496). In a few lines:
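Using 0.5% DMSO as vehicle and baseline, chemicals were tested in duplicate over an 8-point range from 100 uM on HepaRG cells for 48 h; qRT-PCR signals were normalised to ACTB, GAPDH and POLR2A.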

Read-out in test [9]: Glutathione S-Transferase (GSTA2), GSTA2 (gene 2939)
The experiment in a line: LTEA_HepaRG_GSTA2: Life Technologies and Expression Analysis (LTEA) Assay for Glutathione S-Transferase (GSTA2) using HepaRG (AID 2283497). In a few lines: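 Oxidative-stress marker GSTA2 is quantified by TaqMan qRT-PCR in HepaRG cultures treated 48 h across an eight-point range to 100 uM. Expression is normalized to endogenous controls and compared with 0.5% DMSO vehicle.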

Read-out in test [10]: Glutamate-cysteine ligase catalytic (GCLC), GCLC (gene 2729)
The test is described as follows: LTEA_HepaRG_GCLC: Life Technologies and Expression Analysis (LTEA) Assay for Glutamate-cysteine ligase catalytic (GCLC) using HepaRG (AID 2283498). In outline: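 Oxidative-stress marker GCLC is measured as mRNA change in human HepaRG liver cells after 48 h chemical treatment in 0.5% DMSO, eight concentrations from 100 uM. Activity is fitted bidirectionally against vehicle.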

Read-out in test [11]: growth arrest and DNA damage 45 (GADD45G), GADD45G (gene 10912)
The experiment in a line: LTEA_HepaRG_GADD45G: Life Technologies and Expression Analysis (LTEA) Assay for growth arrest and DNA damage 45 (GADD45G) using HepaRG (AID 2283499). In a few lines:
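HepaRG, 48 h exposure, top 100 uM, half-log 8-point series, 0.5% DMSO vehicle, duplicates. Readout: GADD45G transcript by qRT-PCR (Fluidigm array), housekeeping-normalised (ACTB/GAPDH/POLR2A). Bidirectional curve fit vs DMSO baseline.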

Read-out in test [12]: Glutamate-cysteine ligase regulatory (GCLM), GCLM (gene 2730)
The test is described as follows: LTEA_HepaRG_GCLM: Life Technologies and Expression Analysis (LTEA) Assay for Glutamate-cysteine ligase regulatory (GCLM) using HepaRG (AID 2283500). In outline: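 In this multiplexed HepaRG gene-expression assay, GCLM mRNA change after 48 h treatment (8 concentrations, max 100 uM) was scored against DMSO by bidirectional curve fitting.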

Read-out in test [13]: Heat shock 70 kDa protein 1 (HSPA1A), gene 3303
The test is described as follows: LTEA_HepaRG_HSPA1A: Life Technologies and Expression Analysis (LTEA) Assay for Heat shock 70 kDa protein 1 (HSPA1A) using HepaRG (AID 2283502). In outline: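 An oxidative-stress marker readout: HepaRG cells treated 48 h in duplicate with an eight-point series (highest 100 uM) had HSPA1A mRNA quantified by TaqMan qRT-PCR. Activity was fitted in both directions using 0.5% DMSO as baseline.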

Read-out in test [14]: Hypoxia-inducible factor 1-alpha (Homo sapiens) (UniProt Q16665)
The experiment in a line: LTEA_HepaRG_HIF1A: Life Technologies and Expression Analysis (LTEA) Assay for Hypoxia-inducible factor 1 (HIF1A) Trancription factor using HepaRG (AID 2283503).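 Note: HIF1A transcript by TaqMan qRT-PCR normalized to ACTB GAPDH and POLR2A.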 In outline:
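Gain- or loss-of-signal HIF1A mRNA changes are fitted against a DMSO baseline. HepaRG cultures receive eight concentrations, highest 100 uM, for 48 h in serum-free induction medium with 0.5% DMSO.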

Read-out in test [15]: 3-Hydroxy-3-Methylglutaryl-CoA Synthase 2 (HMGCS2), HMGCS2 (gene 3158)
The test is described as follows: LTEA_HepaRG_HMGCS2: Life Technologies and Expression Analysis (LTEA) Assay for 3-Hydroxy-3-Methylglutaryl-CoA Synthase 2 (HMGCS2) using HepaRG (AID 2283504). In a few lines: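 qRT-PCR read-out of HMGCS2 transcript, normalised to three housekeeping genes, in HepaRG cells after 48 h chemical exposure. Eight-point curves from 100 uM, half-log dilutions, 0.5% DMSO vehicle; gain or loss fitted relative to DMSO baseline.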

Read-out in test [16]: Insulin Like Growth Factor 1 (IGF1), IGF1 (gene 3479)
The test is described as follows: LTEA_HepaRG_IGF1: Life Technologies and Expression Analysis (LTEA) Assay for Insulin Like Growth Factor 1 (IGF1) using HepaRG (AID 2283506). In a few lines:
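Endpoint: IGF1 mRNA change by qRT-PCR, housekeeping-normalized, fitted bidirectionally relative to 0.5% DMSO vehicle. Human HepaRG cells were treated 48 h in serum-free induction medium, eight half-log concentrations topping at 100 uM.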

Read-out in test [17]: Intercellular Adhesion Molecule 1 (ICAM1), ICAM1 (gene 3383)
The test is described as follows: LTEA_HepaRG_ICAM1: Life Technologies and Expression Analysis (LTEA) Assay for Intercellular Adhesion Molecule 1 (ICAM1) using HepaRG (AID 2283507). In outline:
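HepaRG, 48 h exposure, 8-pt half-log series from 100 uM, 0.5% DMSO vehicle, duplicates. Readout: TaqMan qRT-PCR mRNA, housekeeping-normalized (ACTB/GAPDH/POLR2A). Bidirectional curve fit vs DMSO baseline.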

Read-out in the next test: HGF (gene 3082)
The test is described as follows: LTEA_HepaRG_HGF: Life Technologies and Expression Analysis (LTEA) Assay for Hepatocyte Growth Facto (HGF) using HepaRG (AID 2283505). In outline: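 HepaRG, 48 h dosing, 8-pt half-log series from 100 uM in 0.5% DMSO, duplicates. Readout: TaqMan qRT-PCR of HGF mRNA, housekeeping-normalized; bidirectional curve fit vs DMSO baseline.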

Molecules are shown by their SMILES. Activity calls are given as the source filed them. Rule for the calls: active = hit-call score of the fitted dose curve at least 0.9, where 1 is the maximum; inactive = score below 0.9.

Chain of Hypoxia-inducible factor 1-alpha (Homo sapiens) (Q16665 whole entry, looked up): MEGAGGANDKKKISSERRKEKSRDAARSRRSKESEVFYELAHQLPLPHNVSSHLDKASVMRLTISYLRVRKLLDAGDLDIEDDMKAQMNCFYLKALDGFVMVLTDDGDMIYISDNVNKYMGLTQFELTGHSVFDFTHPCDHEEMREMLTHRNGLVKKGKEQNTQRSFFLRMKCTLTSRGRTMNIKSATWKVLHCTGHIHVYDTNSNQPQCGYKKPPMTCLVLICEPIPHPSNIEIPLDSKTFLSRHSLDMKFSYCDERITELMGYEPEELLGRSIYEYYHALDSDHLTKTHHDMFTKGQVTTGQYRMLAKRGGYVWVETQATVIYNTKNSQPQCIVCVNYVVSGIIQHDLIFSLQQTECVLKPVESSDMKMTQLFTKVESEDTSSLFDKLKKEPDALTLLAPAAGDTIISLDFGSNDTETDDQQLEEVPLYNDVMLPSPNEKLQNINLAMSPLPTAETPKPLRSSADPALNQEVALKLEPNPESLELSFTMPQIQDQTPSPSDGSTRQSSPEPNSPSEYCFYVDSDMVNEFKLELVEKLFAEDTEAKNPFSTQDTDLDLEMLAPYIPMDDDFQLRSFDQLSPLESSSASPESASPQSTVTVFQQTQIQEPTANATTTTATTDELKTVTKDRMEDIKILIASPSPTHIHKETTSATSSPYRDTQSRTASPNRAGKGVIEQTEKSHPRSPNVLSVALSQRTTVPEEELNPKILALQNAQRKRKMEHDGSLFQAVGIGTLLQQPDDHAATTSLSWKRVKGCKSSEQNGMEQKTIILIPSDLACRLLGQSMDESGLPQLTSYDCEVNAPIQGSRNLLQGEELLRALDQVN
Chain of Cytochrome P450 3A7 (Homo sapiens) (P24462 whole entry, looked up): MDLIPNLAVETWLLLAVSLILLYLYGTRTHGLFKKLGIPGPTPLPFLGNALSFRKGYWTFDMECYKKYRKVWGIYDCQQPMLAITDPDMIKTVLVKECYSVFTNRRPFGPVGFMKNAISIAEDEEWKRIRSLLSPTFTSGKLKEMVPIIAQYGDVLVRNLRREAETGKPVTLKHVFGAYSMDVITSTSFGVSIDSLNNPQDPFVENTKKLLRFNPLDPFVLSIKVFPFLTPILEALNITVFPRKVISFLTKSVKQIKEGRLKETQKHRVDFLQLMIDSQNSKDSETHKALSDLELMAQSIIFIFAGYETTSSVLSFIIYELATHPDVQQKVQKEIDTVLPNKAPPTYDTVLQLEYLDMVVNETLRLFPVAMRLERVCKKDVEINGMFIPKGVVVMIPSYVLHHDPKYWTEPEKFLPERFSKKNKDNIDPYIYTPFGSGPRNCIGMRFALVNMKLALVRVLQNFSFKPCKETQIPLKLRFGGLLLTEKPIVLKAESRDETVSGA

For `CCC(C)c1cc([N+](=O)[O-])cc([N+](=O)[O-])c1O` (configuration not stated), the half-maximal activity concentration (AC50) in test [1] is 5.95 µM (active); in test [2] it was 1.97 µM (active); in [3], 17.1 µM (active); in test [4], 3.74 µM (active); in test [5], 1.57 µM (active); in the test with CYP3A5 (gene 1577), 15.5 µM (active). In addition, the AC50 in test [6] is 1.27 µM (active); in test [7], 2.35 µM (active); in test [8], 2.67 µM (active); in test [9], 2.72 µM (active); in test [10] it was 1.29 µM (active); in test [11], 4.96 µM (active). Also, the half-maximal activity concentration (AC50) in test [12] was 50 µM (active); in [13], 2.49 µM (active); in test [14], 18.5 µM (active); in [15], 2.93 µM (active); in test [16], 1.24 µM (active). In addition, the outcome in test [17] was inactive.
For the molecule `CC(c1ccc(O)cc1)(c1ccc(O)cc1)c1ccc(O)cc1`, the call in [1], in [2], in test [7], in test [12], in test [13] and in test [14] was inactive. Also, the concentration at half-maximal activity (AC50) in [3] is 81 µM (active); in test [4] it was 38.7 µM (active); in test [5], 20.7 µM (active); in the test with CYP3A5 (gene 1577), 37.1 µM (active); in [6], 75.8 µM (active); in test [8], 67 µM (active). Also, the AC50 is 37.3 µM (active) in test [9]; 73.4 µM (active) in [10]; 75.1 µM (active) in test [11]; 85.1 µM (active) in test [15]; 92 µM (active) in test [16]; 33.4 µM (active) in test [17].
On to `CCC(C)(CC)c1cc(NC(=O)c2c(OC)cccc2OC)on1`, for which the AC50 in test [1] was 83.3 µM (active); in test [5], 1.39 µM (active); in [6], 4.89 µM (active); in test [7], 19.5 µM (active); in [10], 63.8 µM (active); in test [11], 80.1 µM (active). Besides, in [16], the half-maximal activity concentration (AC50) is 1.79 µM (active). In addition, the call (in test [2]; in [3]; in test [4]; with CYP3A5 (gene 1577); in [8]; in test [9]) was inactive. The molecule was called inactive in test [12], in [13], in [14], in [15] and in test [17].
For `c1cc2ccc3cccc4ccc(c1)c2c34`, the result (in test [1]; in [2]; in test [3]; in [4]; with CYP3A5 (gene 1577); in [6]) was inactive. Moreover, the outcome in test [7], in test [8], in test [9], in test [10], in [11] and in [12] was inactive. Further, the result (in test [13]; in [14]; in test [15]; with HGF (gene 3082); in test [16]; in test [17]) was inactive.
